# Measurements published in the supplement of paper PMC6555819.
# System: THRa homodimer (NR concentration 90 nM)
# Experiment: PBM binding z-score (relative to random genomic background probes); higher = stronger binding; sequences stand for … in GC…GCGATTGACAGCGTAGAATGAAGG
# Procedure, shortened: (§1)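 Random background probes are the reference for binding z-scores. These scores derive from regression-normalized fluorescence on custom Agilent 4×180K protein-binding microarrays incubated 1 h with ligand-free nuclear receptor dimers. Binding was detected with antibodies against each partner (one per run).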
row,Sequence,PBM binding z-score
1,CCTACTGGGCCATAAGGTCATTGATATCAACGTT,4.56
2,TCTAGCAGGCCCGAGGGTCACTCAAGAGGTACGG,-0.376
3,CCTACAGGGCCACGAAAGGTCATTGATTCAGTGA,0.829
4,TCTCGGAGGACACCAAGGTCAGAGCTTTCCAGAG,2.38
5,CCTTACGGGTCACTCCAGGTTGTAGCATCGGAGT,0.074
6,TAGCCTACGTCAGATCGGGCCAGTATACGCTATA,-0.732
7,CAAACTAGGTCACGATAGGTCAAAGTCGAATGAC,2.39
8,GCTGCTAGGTCAACTGATGGTCAGCAAAAGCTCG,0.775
9,ATACCAAGGTGATCGTGGGGTCGTTGATACTAAC,1.93
10,ATATGTAGGTTGTCGGGTCATTCAGTTTGCGCAT,3.12
11,TCAGACAGGTGAAGGTAACGCAGGTACGCAGTCG,0.208
12,CAAACTAGGTCACCGGAAGTTCAAAGTCCGCATG,2.14
13,TCTTGTAGATCAAAGGTAAAGAAAGCCGAAGCCT,-0.548
14,CAAACTAGGTCACCGGAAGGTCAACGTCCGCATG,3.19
15,CCAGACAGGTGAGAAGGTAAATCAGCCTCGATTA,-0.24
16,TCTGCTAGGTCAGTTGGTCAGTTAACGAGCTGCC,0.247
17,AGTCAAAGTTCATCTAGGTAACGTAGGATATGCT,0.358
18,CCTACTGGGACAAGGTCATTGATCAGTCAAAGCA,2.27

# System: VDR homodimer (NR concentration 270 nM)
# Experiment: as above
# Procedure, shortened: as §1
row,Sequence,PBM binding z-score
1,CAAACTAGGTCAGAACAGGACAGTGAAGGATGAT,0.417
2,TCTAGTAGATCAACAGGAGGTTAAGAAAGATCGA,0.097
3,TCATATAGATAAAAGGTGAAAGTCGGTGTGGTAA,0.309
4,TCTCGGTGGACACGAAAGGTCAGAGCTCGACATC,0.45
5,CCTAGCAGGCCAGGGTCTCTCAAGCATTTCGCTT,-0.871
6,TTACCAAGGTGAGCTGAGGTCGTTGAACCAACTC,2.01
7,ATCGAAAGGTCGAGGTGATTATAGAGAAAGGGAA,0.821
8,CGTCCAAGGTCAAAGGTCGGTGAAGAGATGACGG,2.78
9,AGAATGATGTTATACGTAGATCAGGGAAGAAAGT,-0.17
10,ATTCCAAGGTGATCGTGAGGTCGTTGATACTAAC,3.2
11,TCTAGCAGGCCACAGGGTCACTCAAGAGGTACGG,2.07
12,TGTCAAAGTTCAAAGGAAACGTAAGTATCCACAC,3.4
13,GGAACGATGGCATTCGAGTTGATAGCATGGCGAT,-0.268
14,CTCGAAAGGTCGTGCTCAGGTGAGTATTCCAAAC,0.806
15,TCTCGGAGGACACGAAGGTCAGAGGTTTCCAGAG,1.73
16,ATATGTAGCTTATCGGGTCATTCAGTTTGCGCAT,3.7
17,CCGACTGGGGCACAAAGGTTACCATACCATCCGG,0.375
18,GGAACGAGGGGAAAGTTGATAGCATCTGTCGACG,-0.402
19,CGAACTAGGTGATCCAGGACAGTGAATACATTGA,0.0681
20,TCATATAGGTAAACGGTGAAAGTCGGTGTGGTAA,-0.132

row,Sequence,PBM binding z-score
1,CCGACTGGGGCAGAAAGGTTGCCATACCATCCGG,-0.404
2,ATAGGTAGGTTAGCTGGGGTCATTCAGACTAGGC,5.44
3,CCTACTGGGCCATAAGGTCATTGATATCAACGTT,2.93
4,TCTAGCAGGCCCGAGGGTCACTCAAGAGGTACGG,0.268
5,CCTACAGGGCCACGAAAGGTCATTGATTCAGTGA,2.2
6,TCTCGGAGGACACCAAGGTCAGAGCTTTCCAGAG,2.31
7,CCTTACGGGTCACTCCAGGTTGTAGCATCGGAGT,1.05
8,TAGCCTACGTCAGATCGGGCCAGTATACGCTATA,-0.727
9,CAAACTAGGTCACGATAGGTCAAAGTCGAATGAC,2.02
10,GCTGCTAGGTCAACTGATGGTCAGCAAAAGCTCG,0.254
11,ATACCAAGGTGATCGTGGGGTCGTTGATACTAAC,2.92
12,ATATGTAGGTTGTCGGGTCATTCAGTTTGCGCAT,4.2
13,TCAGACAGGTGAAGGTAACGCAGGTACGCAGTCG,-0.187
14,CAAACTAGGTCACCGGAAGTTCAAAGTCCGCATG,4.8
15,TCTTGTAGATCAAAGGTAAAGAAAGCCGAAGCCT,-0.117
16,CAAACTAGGTCACCGGAAGGTCAACGTCCGCATG,2.78
17,CCAGACAGGTGAGAAGGTAAATCAGCCTCGATTA,-0.437
18,TCTGCTAGGTCAGTTGGTCAGTTAACGAGCTGCC,-0.347
19,AGTCAAAGTTCATCTAGGTAACGTAGGATATGCT,5.15
20,CCTACTGGGACAAGGTCATTGATCAGTCAAAGCA,3.29
